# Test results from PubChem BioAssay AID651629 (Sanford-Burnham Center for Chemical Genomics, 2012).
# Some of the results follow. Unmarked numbers belong to inactive results. Calls of active or inactive are those of the source.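 Rule for the calls: active = mean inhibition across replicates of 40% or more; inactive = mean inhibition below 40%.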
# Assay: triacylglycerol accumulation inhibitors, retest, confirmation, cell-based, single concentration, Nile Red fluorescence, H9c2 (AID 651629);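 note: plate controls were DMSO only wells for no effect and Triacsin C treated wells for full effect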
# Details: H9c2 lipid accumulation, at 12.5 µM, hits give high values, cells loaded with 200 µM oleic acid
row,SMILES,inhibition
1,COc1ccc2sc(-c3ccc(S(C)(=O)=O)cc3)c(C#Cc3cncn3C)c2c1,74.2% (active)
2,O=C(Nc1ccccc1)Oc1cccc2cccnc12,-3.58%
3,O=C(Nc1nc(-c2ccncc2)cs1)C1COc2ccccc2O1 (stereo unspecified),31.4%
4,COc1ccc2sc(-c3ccc(N(C)C)cc3)c(C#CCO)c2c1,85.7% (active)
5,C=CCn1c(SCc2c(C)noc2C)nc2sc3c(c2c1=O)CCC(C)C3 (stereo unspecified),49.4% (active)
6,C=CCNC(=S)N/N=C/c1ccc(C)s1,24.3%
7,CCCCN1C(=O)/C(=C/C=C2/C=Cc3ccccc3N2CC)SC1=S,127% (active)
8,COc1cc(NC(=O)c2cncc(-c3ccc(C#N)cc3)c2)cc(C(=O)Nc2cccc(C(F)(F)F)c2)c1,39.1%
9,CCCC(=O)Nc1nc2ccc(NC(=O)c3c(F)c(F)c(OC)c(F)c3F)cc2s1,69% (active)
10,CC1(c2ccccc2)CC(C)(C)N(C(=O)c2cc([N+](=O)[O-])cc([N+](=O)[O-])c2)c2ccccc21 (stereo unspecified),62.2% (active)
11,COc1ccc(Nc2cc(=O)oc3ccccc23)cc1,50.6% (active)
12,CN(/N=C/c1ccccc1)C(=S)c1ccccc1,12.5%
13,CN(C)CC(O)COc1ccc(C(C)(C)c2ccc(OCC(O)CN(C)C)cc2)cc1 (stereo unspecified),20.9%
14,COc1ccc(S(=O)(=O)N2CCc3ccccc32)cc1C(=O)Nc1cc(S(C)(=O)=O)ccc1Cl,16.4%
15,CN(C)CCNC(=O)c1cccc(-c2cnc3c(NC=O)cc(-c4cccc(C(F)(F)F)c4)cn23)c1,50.4% (active)
16,CC(C)C(=O)N1CCC2(CC1)Oc1ccc(F)cc1C(=O)C21CC(c2ccccc2)=NO1 (stereo unspecified),-2.17%
17,CN(C)C(=O)c1cccc(-c2cnc3c(NC=O)cc(-c4ccc(C(=O)N5CCOCC5)cc4)cn23)c1,58% (active)
18,C=CCC[C@@H](Cc1ccc(F)cc1)C(=O)OC[C@H](Cc1c[nH]c2ccccc12)NC(=O)[C@@H](CC=C)CC(=O)N(CCO)Cc1ccccc1,80% (active)
19,COC(C[C@H](O)CC(=O)COCc1ccccc1)OC,-3.23%
20,CCOC(=O)N1CCN(C(=O)c2ccccc2N(Cc2ccccc2)S(=O)(=O)c2ccc(OC)cc2)CC1,64.1% (active)
21,O=C1c2ccccc2C(=O)c2c1cccc2N1CCN(C/C=C/c2ccccc2)CC1,64% (active)
22,O=C(Nc1cc2c3c(c1)C1CCCC1CN3CC1CCCC21)c1ccc([N+](=O)[O-])cc1 (stereo unspecified),56.6% (active)
23,O=C(Cc1cccc2ccccc12)Nc1ccc2oc(-c3ccccc3)nc2c1,25.7%
24,CCOCCC(=O)Nc1ccc2c(c1)c(=O)n(C)n2-c1ccc2ccccc2c1,47.5% (active)
25,CC(=O)c1cccc(-c2ccc(CN3C(CC(C)C)C(=O)N(Cc4cn(CC5CCCCC5)nn4)CCS3(=O)=O)cc2)c1 (stereo unspecified),47% (active)
26,Oc1cccc2cc(-c3ccncc3)cnc12,71.1% (active)
